# Source: publication PMC4552634, “A New Set of Chemical Starting Points with Plasmodium falciparum Transmission-Blocking Potential for Antimalarial Drug Discovery” (PLoS ONE, 2015)
# About 3,200 (25%) of roughly 13,000 compounds showed an effect of 50% or more. This is one part of the list.
# Tested on: P. falciparum stage V gametocytes
# Set-up: BacTiter-Glo ATP luminescence viability of purified stage V gametocytes in 384-well plates, per cent inhibition versus DMSO
# Conditions: 48 h, 5 µM; inhibitor
row,Compound,% Inhibition [%]
1,Cc1cccc2sc(N(CCCn3ccnc3)C(=O)C=Cc3cccs3)nc12 [TCMDC-124929],30.83
2,N#Cc1ccc(N2C[C@@H](OCc3ccccc3)C[C@H]2C(=O)NCCC(c2ccccc2)c2ccccc2)c2ccccc12 [TCMDC-135421],62.52
3,COc1ccc(C2(CNCC(O)c3cccc([N+](=O)[O-])c3)CCCC2)cc1OC (stereo not shown) [TCMDC-123699],30.43
4,CCc1c(C)nc(-n2nc(C)cc2NC(=O)C2c3ccccc3Oc3ccccc32)[nH]c1=O [TCMDC-124932],-24.15
5,O=C(/C=C/c1c(Cl)cccc1Cl)NC1CCC(CN2C3CCC2CC(c2c[nH]c4ccccc24)C3)CC1 (stereo not shown) [TCMDC-140103],74.61
6,O=C(Nc1cccc(-c2cc3ccccc3[nH]2)c1)C1CCN(Cc2ccccc2O)CC1 [TCMDC-124628],-2.419
7,CS(=O)(=O)c1cccc(-c2cnc3[nH]cc(-c4cccc(CCN)c4)c3c2)c1 [TCMDC-136307],108.4
8,COc1cc(OC)c(OC)cc1CN1CCC2(CC1)CN(Cc1ccc(Cl)c(Cl)c1)C(=O)O2 [TCMDC-132175],23.65
9,N=c1c2c(n(Cc3cccc(Cl)c3)c3c1CCC3)CCCC2 [TCMDC-125614],24.77
10,CC1CCc2c(C(=O)Nc3c(F)cc(F)cc3Br)csc2C1 (stereo not shown) [TCMDC-125219],6.238
11,Cc1cc(OCCCN2CCC(NS(=O)(=O)c3cc(Br)c(Cl)s3)CC2)c2ccccc2n1 [TCMDC-136280],-17.93
12,CCCOc1ccc(C(F)(F)F)cc1NC(=O)c1nc2nc(C)cc(C)n2n1 [TCMDC-125466],-88.48
13,CCOC(=O)c1[nH]c(-c2ccccc2)nc1-n1nc(C)cc1C [TCMDC-131622],-5.185
14,C[C@H](NC(=O)c1c(CN2CCC(N3CCCCC3)CC2)c(-c2ccccc2)nc2cc(O)ccc12)C1CCCCC1 [TCMDC-140408],25.99
15,NC(=O)c1ccc(-c2ccc3ccnc(N)c3c2)cc1 [TCMDC-133429],50
16,O=C(/C=C/c1ccc(Cl)c(Cl)c1)NCCCCCN1CCC(NC(=O)c2cc(Cl)ccc2F)CC1 [TCMDC-135870],-52.06
17,Cc1cccc2[nH]c(-c3ccc(-c4cccc(NC(=O)c5ccncc5)c4)cc3)nc12 [TCMDC-136958],22.27
18,O=C(Nc1cccc(CN2CCCN(Cc3ccc(O)cc3)CC2)c1)c1cc(F)cc(F)c1 [TCMDC-141881],2.179
19,CCc1cc(I)c2c(c1)C(NCCCNc1cc(=O)c3ccccc3[nH]1)CCN2 (stereo not shown) [TCMDC-140023],-10.14
20,Cc1ccc(C(C#N)c2ccc3c(C(F)(F)F)cc(C(F)(F)F)nc3n2)cc1 (stereo not drawn) [TCMDC-123762],-33.32
21,CC(Cc1ccc(OCCCCOc2ccccc2)cc1)NCCCN1CCOCC1 (stereo not shown) [TCMDC-140018],107.6
22,COc1cc(Cc2cnc(N)nc2N)c2c(c1OC)OC(C)C=C2 (stereo not drawn) [TCMDC-137896],4.903

row,Compound,% Inhibition [%]
1,Cc1nc(-c2ccc(-c3ccc(C(=O)Nc4ccc(I)c(OCC5CCCN5C)c4)cc3)c(C)c2)no1 (stereo not shown) [TCMDC-139110],-18.97
2,CCCCCCN1CCCN(Cc2ccc(C(=O)Nc3ccc(Cl)cc3)cc2)CC1 [TCMDC-136416],35.96
3,O=S(=O)(c1ccccc1C(F)(F)F)C1CC2CCC(C1)N2S(=O)(=O)c1ccc(Cl)c(C(F)(F)F)c1 (stereo not shown) [TCMDC-134268],33.38
4,Cc1cc(NC2CCN(CC3CCCCC3)C2)nc(Nc2ccc(Cl)cc2)n1 (stereo not drawn) [TCMDC-137018],51.98
5,COc1ccc(-c2cnc(NCc3ccccc3)nc2)cc1CNC1CCN(C)CC1 [TCMDC-134121],34.84
6,O=C(/C=C/c1ccc(Cl)c(Cl)c1)NC1CCC(CN2CCC(c3nc4ccccc4s3)CC2)CC1 (stereo not drawn) [TCMDC-140215],29.32
7,CCC1CN2CCc3c([nH]c4ccc(OC)cc34)C2CC1CC1NCCc2cc(OC)c(OC)cc21 (stereo not shown) [TCMDC-142010],-39.55
8,CCCCC1(NC(=O)[C@@H](Nc2ccc(C#N)c3ccccc23)C2CCCCC2)CCCCC1 [TCMDC-136636],-65.73
9,COc1ccc(NC(=O)[C@H](Cc2ccccc2)Nc2cc(C)nc(NCCc3cccnc3)n2)cc1 [TCMDC-134818],72.32
10,CCCCCc1ccc(NC(=O)Nc2ccc(Cn3ncc(N4CCCNCC4)c(Cl)c3=O)cc2)cc1 [TCMDC-133312],-21.48
11,COc1ccc(Nc2nccc(NCC(O)c3cccc(C(F)(F)F)c3)n2)cc1 (stereo not drawn) [TCMDC-136585],-13.64
12,O=C(/C=C/c1ccc(Cl)cc1Cl)NC1CCC(CN2CCC(c3c[nH]c4ccccc34)CC2)CC1 (stereo not shown) [TCMDC-139704],-6.512
13,CCCCCCCN1CCC(CC(=O)Nc2ccnc3ccc(OC)cc23)C(CC)C1 (stereo not shown) [TCMDC-139299],-28.07
14,CC(=O)Nc1nc(N)c2c(ccc3c2ccn3CC(C)C)n1 [TCMDC-137971],0.8169
15,Cc1ccc(Nc2nc(C)cc(Nc3cccc(C#N)c3)n2)cc1 [TCMDC-133460],4.468
16,O=C(Cc1cnc[nH]1)Nc1cccc(-c2cccc(-c3nc4ccc(F)cc4[nH]3)c2)c1 [TCMDC-136943],10.3
17,CC(=O)Nc1ccc(NC(=O)c2cc(-c3ccc(C)cc3O)n[nH]2)cc1 [TCMDC-125182],0.9116
18,COc1ccc(O)c(C(=O)c2cnc3c(c2)c(-c2ccc(F)cc2)c(C#N)c(=O)n3C)c1 [TCMDC-124509],-11.41
19,O=C(O)C[C@H](NC(=O)CCCNC(=O)c1cccc(-c2ccc(Cl)c(Cl)c2)c1)C(=O)O [TCMDC-139508],11.45
20,Cc1cc(NCCC(=O)NCCOc2ccccc2)nc(NCCOc2ccccc2)n1 [TCMDC-134877],53.53
21,CCCCCn1c(Sc2ccc(C#N)c([N+](=O)[O-])c2)nnc1-c1ccc(OC)cc1 [TCMDC-135603],31.95
